# High-throughput results as filed in PubChem BioAssay.
# An excerpt weighted towards active compounds, which were near 5.4% of everything screened.
# A3A deaminase: human APOBEC3A DNA deaminase inhibition; P31941; inhibition, % at 20 µM; AID 493011; hit rate 0.41% among 330,000; recombinant A3A, FAM/TAMRA ssDNA deamination fluorescence;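 active = at least 40% inhibition at 20 µM here, with at most 30% in a related deaminase screen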;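 also: plate controls were A3A with DMSO for no effect and wells lacking A3A enzyme for full effect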
# Target sequence (P31941 whole entry, looked up): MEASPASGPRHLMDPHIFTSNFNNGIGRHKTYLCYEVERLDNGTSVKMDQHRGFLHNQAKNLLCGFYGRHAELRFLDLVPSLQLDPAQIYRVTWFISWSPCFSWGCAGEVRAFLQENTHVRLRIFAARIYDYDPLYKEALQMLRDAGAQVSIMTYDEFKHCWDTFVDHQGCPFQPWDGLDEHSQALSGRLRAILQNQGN
# A3G deaminase: inhibitors of human APOBEC3G DNA deaminase. inhibition, % at 20 µM. recombinant A3G, ssDNA deamination FAM/TAMRA fluorescence. AID 493012. Q9HC16. hit rate 0.28% among 330,000;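 active = inhibition of at least 40% at 20 µM, with no more than 30% in the related APOBEC3A deaminase screen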;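 also: plate controls were DMSO wells with A3G for no effect and wells lacking A3G enzyme for full effect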
# rCAG RNA binder: binds r(CAG) RNA repeats; r(CAG) RNA repeat, TO-PRO-1 dye displacement fluorescence; inhibition, % at 3 µM; AID 651821; hit rate 1.3% among 370,000;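 active = inhibition above the plate cutoff, the mean of all test compounds on that plate plus 3 SD, cut at about 35% in these data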;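 also: 0% = DMSO alone and 100% = 100 µM mitoxantrone as full dye displacement; higher means more dye released from RNA so lower well fluorescence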
# ALR H2O2 inh: blocks human ALR sulfhydryl oxidase activity; P55789; purified ALR, DTT oxidation, H2O2 HRP-luminol luminescence; inhibition, % (no concentration beside the values); hit rate 3.8% among 290,000;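 active = mean replicate inhibition above about 79%, with every replicate also reaching it, limit read from the data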
# Target sequence (P55789 whole entry, looked up): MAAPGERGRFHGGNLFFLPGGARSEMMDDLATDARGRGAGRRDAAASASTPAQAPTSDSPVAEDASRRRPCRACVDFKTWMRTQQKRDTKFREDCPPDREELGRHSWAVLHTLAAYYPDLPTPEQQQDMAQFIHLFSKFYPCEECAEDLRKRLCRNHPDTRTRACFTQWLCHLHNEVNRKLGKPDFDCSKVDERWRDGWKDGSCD
# aDG glyco up: alpha-DG glycosylation activation; Pro5-aDG cells, alpha-DG glycosylation AlphaScreen (IIH6); 0% Pro5, 100% B10-LARGE cell signal; activation, % at 10 µM; hit rate 0.22% among 360,000;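 active = activation of at least 8% versus controls, or a plate z-score of at least 8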;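 also: Pro5 are CHO cells carrying HIG-tagged alpha-DG that lacks glycosylation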
# PHOSPHO1 block: inhibitors of human PHOSPHO1 phosphatase | AID 1565 | Q8TCT1 | inhibition, % at 13.3 µM | hit rate 1.1% among 290,000 | recombinant PHOSPHO1, absorbance phosphatase assay; in the data active = inhibition above about 60%
# Numbers without * were called inactive; . = not tested or not shown.
SMILES,A3A deaminase,A3G deaminase,rCAG RNA binder,ALR H2O2 inh,aDG glyco up,PHOSPHO1 block
O=C(O)c1ccc(N/N=C/c2ccc3c(c2)OCO3)cc1,-1.3,-3.0,1.8,98.7*,0.0,-8.7
CC(C)(C)C(=O)NC1CCCCN(Cc2ccc(Cl)cc2)C1=O (configuration not stated),.,.,0.4,.,.,.
CCCCCCOC(=O)Sc1nc2ccccc2o1,-4.0,-3.7,-0.9,54.6,0.0,85.8*
Cc1ccc(C)c(NC(=O)c2ccc(CS(=O)(=O)Cc3ccccc3C)o2)c1,.,.,2.4,.,.,.
COc1ccc(-c2[nH]nc3c2C(c2ccc(OC(=O)N4CCOCC4)cc2)C(C#N)=C(N)O3)cc1 (configuration not stated),-0.5,-1.2,8.3,.,.,-12.4
CCCC[C@H]1C2CC(OC(=O)Nc3ccc(C)cc3)C(C2)[C@H]2CCCCN21 (some centres not stated),.,.,0.6,.,.,.
CC(C)c1cc(=O)n2[nH]c(SCc3ccccc3)nc2n1,-3.6,-9.0,1.3,-2.2,-0.1,62.7*
COC(=O)c1[nH]c(=O)c2ccccc2c1O,-0.4,-2.8,.,98.1*,0.0,5.7
O=C(Nc1ccc(C(F)(F)F)cc1)OC1CC2CC1[C@H]1CCCCN1C2 (some centres not stated),.,.,4.8,.,.,.
CC(=O)c1ccc(S(=O)(=O)N2CCNC(=O)C2)cc1,3.7,3.5,5.9,97.1*,-0.1,.
COc1ccc(C2C(C(=O)c3ccco3)=C(O)C(=O)N2c2nnc(C)s2)cc1 (configuration not stated),-3.4,-2.0,-7.8,3.7,-0.1,-13.2
CCN(CC)C(=O)c1ncn2c1C(=O)NC[C@H]2C,.,.,2.3,.,.,.
O=C(CSc1ccc2nnc(-c3cccc(F)c3)n2n1)N1CCCc2ccccc21,-7.7,-10.5,1.4,.,0.0,-20.6
Cc1nn(Cc2ccc(Cl)cc2Cl)c(C)c1NC(=O)CCl,-0.4,-11.0,-0.7,90.3*,0.5,5.7
c1ccc(CCn2cnc3ccccc32)cc1,-4.0,-3.1,-1.9,-2.0,0.1,16.5
O=C(Nc1ccc2snnc2c1)N1CCOCC1,-5.5,-5.0,2.2,76.8*,-0.1,1.8
CC1CN(c2oc(-c3ccco3)nc2S(=O)(=O)c2ccccc2)CC(C)O1 (configuration not stated),-6.4,-3.1,-0.2,-1.1,-0.1,75.8*
CC1(C2CCC3C4CCC5CC6(CCC5(C)C4C(=O)CC32C)OCCO6)OCCO1 (configuration not stated),.,.,0.9,.,-0.1,.
CCCCC(=O)Nc1ccc(C(=O)NCC2COc3ccccc3O2)cc1 (configuration not stated),.,.,0.9,.,.,.
CCOC(=O)[C@]12CCCC=C1N(CCCOC)C(=O)[C@@H]2CC(=O)NCCc1ccccc1OC,.,.,-1.0,.,.,.
O=S(=O)(c1ccccc1)C(Br)S(=O)(=O)c1ccccc1,.,.,1.7,.,-0.1,.
C=CCN1[C@H](CO)[C@H](c2ccccc2)[C@@H]1C#N,.,.,3.6,.,.,.
Cn1nc(-c2ccc(Cl)cc2)c2cc(C(=O)NCCCN3CCCC3)sc21,-1.4,-3.5,7.8,93.7*,0.1,-6.8
CC(C)c1cc(C(C)C)c(S(=O)(=O)N2CCC(C(=O)NCC3COCCO3)CC2)c(C(C)C)c1 (configuration not stated),.,.,3.9,.,.,.
N#C/C(=N\Nc1ccc(Br)cc1)C(=N)N1CCOCC1,-3.5,-10.4,-2.9,98.3*,-0.1,6.4
SMILES,A3A deaminase,A3G deaminase,rCAG RNA binder,ALR H2O2 inh,aDG glyco up,PHOSPHO1 block
C[C@@H]1ON(C)[C@H]2C[C@H]3c4[nH]c5c(-c6ccc7c(c6)OCO7)cccc5c4CCN3C[C@@H]12,.,.,-0.1,.,.,.
COc1ccc(-n2c(SCC(=O)Nc3ccc4c(c3)OCO4)nc3c(c2=O)SCC3)cc1,2.8,2.0,7.1,2.7,0.1,61.0*
O=C(C[C@H]1C[C@@H]2c3cc(NC(=O)c4ccc5c(c4)OCO5)ccc3O[C@@H]2[C@H](CO)O1)NCc1cc(F)ccc1F,.,.,6.3,.,0.0,.
COc1ccc2c3c([nH]c2c1)C(C)N(C(C)=O)CC3 (configuration not stated),-4.6,-6.0,-4.3,96.8*,0.0,6.5
CCC(=O)Nc1cccc(-c2cnc3ccccc3n2)c1,-0.8,-5.1,-1.9,87.9*,0.0,-1.7
O=C(O)CSc1cc(NS(=O)(=O)c2cccc([N+](=O)[O-])c2)c2ccccc2c1O,.,.,26.8,.,2.6*,36.8
